Screens from PubChem.
Sampled rows, rich in hits. Any-hit rate of the full collection: about 3%.
TROY NFkB inh – TROY signaling inhibition; 360,000 tested, 0.98% active; inhibition, % at 10 µM; Q293 LMP1-TROYcd NF-kB luciferase reporter, 4 h;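 active = compounds whose plate-normalised and pattern-corrected inhibition of the luciferase reporter signal at the single screening dose is 50% or more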
MITF TRPM1 inh – inhibitors of MITF-driven TRPM1 promoter in melanoma cells; SK-MEL-5 TRPM1 promoter luciferase, 24 h; inhibition, % at 12.5 µM; 330,000 tested, 0.83% active;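 active = mean inhibition across replicates of 60% or more, whatever share of single replicates reaches that level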
MITF act – activators of MITF-driven TRPM1 promoter activity in SK-MEL-5 cells. AID 588334. activation, % at 12.5 µM. 300,000 tested, 0.75% active. SK-MEL-5 TRPM1-promoter luciferase, 24 h; % of positive control, neutral wells = 0;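 active = mean activation of at least 80% with every replicate also reaching 80%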;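 also: 0% = neutral control wells and 100% = parthenolide positive control wells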
LGR2 inh – inhibitors of bursicon-induced Drosophila LGR2 receptor cAMP signaling | HEK293 LGR2, CRE-luciferase, bursicon-stimulated, 4 h | inhibition, % at 9.99 µM | 380,000 tested, 0.35% active;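 active = drop in luminescence signal, shown as inhibition above about 50% in the replicate tests, limit read from the data, passing the limit was not always enough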;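 also: agonist challenge used bursicon conditioned medium at about half maximal strength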
LMP1 NFkB inh – Epstein-Barr LMP1 NF-kappaB reporter inhibition; LMP1-induced NF-kappaB luciferase reporter cells, luminescence; inhibition, % at 12.5 µM; 350,000 tested, 0.69% active; in the data active = inhibition above about 41%;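 also: 0% = neutral control wells and 100% = reference inhibitor control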
TWEAK Fn14 block – inhibitors of TWEAK-Fn14 interaction signaling | TWEAK-stimulated Fn14 reporter cells, luciferase luminescence, 8 h | inhibition, % at 10 µM | 360,000 tested, 2% active | AID 1159606; in the data active = inhibition above about 50%
The depositor's hits bear a star; ? = inconclusive; / = not tested or not shown.

SMILES | TROY NFkB inh | MITF TRPM1 inh | MITF act | LGR2 inh | LMP1 NFkB inh | TWEAK Fn14 block
CC1([N+](=O)[O-])COP(=O)(Nc2ccccc2F)OC1 (stereo unspecified) | 4 | 2 | -5 | 2 | -3 | 2
Cc1cccc(-n2c(/C=C/c3ccc([N+](=O)[O-])o3)nc3ccccc3c2=O)c1 | -6 | 86* | -85 | 32 | 84* | 95*
CCCCCCn1c(=O)c(C(=O)Nc2cnccn2)c(O)c2ccccc21 | 18 | 73* | -70 | 8 | 26 | 49
CCC(=O)N1[C@@H]2c3ccc(-c4ccc(F)cc4)c(=O)n3C[C@H]1[C@H](CO)[C@H]2C(=O)OC | / | / | / | -18 | / | /
C[N+]1(C)C2CCC1CC(OC(=O)C(CO)c1ccccc1)C2 (stereo unspecified) | 14 | 14 | -15 | -66 | 1 | 6
O=C(Cc1ccccc1)N1CCCCN2[C@H](CO)[C@H](c3ccc(C#CC4(O)CCCC4)cc3)[C@H]2C1 | / | / | / | 7 | / | /
Cc1cc(OC(=O)CCNC(=O)OC(C)(C)C)c2c3c(c(=O)oc2c1)CCC3 | 37 | 0 | -1 | ? | 4 | 63*
COc1ccc(-c2cc(=Nc3cccc(C(=O)O)c3)c3cc(C)ccc3o2)cc1 | 21 | -71 | ? | 55* | -5 | 58*
O=c1[nH]c(CN2CC=C(c3ccccc3)CC2)nc2scc(-c3ccccc3)c12 | -2 | 4 | 0 | -5 | -2 | 2
Oc1ccc(Cl)c(Cl)c1 | -4 | 5 | -4 | -1 | 0 | 6
COc1ccc(CN2Cc3cnnn3-c3ccccc3C2C#N)cc1 (stereo unspecified) | 46 | 98* | -97 | 96* | 15 | 74*
O=C(Cc1cccnc1)N1CCCCN2[C@H](CO)[C@H](c3ccc(/C=C/c4ccccc4)cc3)[C@@H]2C1 | / | / | / | 6 | / | /
O=C1NC(=O)C(CCc2ccncc2)(CCc2ccncc2)C(=O)N1C1CCCCC1 | -1 | 8 | -6 | -15 | -4 | 3
CCCCn1c(NS(=O)(=O)c2ccccc2)c(C(=O)OCC)c2nc3ccccc3nc21 | 69* | 15 | -14 | 5 | 4 | 80*
COC(=O)[C@H]1[C@H](CO)[C@H]2Cn3c(ccc(-c4cccnc4)c3=O)[C@@H]1N2S(=O)(=O)c1ccccc1F | / | / | / | -2 | / | /
Cc1cc(C(=O)OCC(=O)Nc2ccccc2F)c(C)n1C1CC1 | -4 | -79 | 85* | 8 | -10 | -20
COc1ccc(C#Cc2ccc([C@@H]3[C@H]4CN(C(=O)Cc5ccccc5)CCCCN4[C@H]3CO)cc2)cc1 | / | / | / | 22 | / | /
Cn1ncnc2c(=O)n(C)c(=O)nc1-2 | 88* | 103* | -103 | / | 90* | 106*
COC(=O)[C@@H]1[C@@H](CO)[C@@H]2Cn3c(ccc(-c4cccc(F)c4)c3=O)[C@H]1N2Cc1ccccc1 | / | / | / | 2 | / | /
N#CC1c2ccccc2-n2nncc2CN1Cc1cc(Cl)cc(Cl)c1 (stereo unspecified) | 91* | 97* | -96 | 102* | 62* | 107*
O=C(O)[C@H]1[C@H](CO)[C@H]2Cn3c(ccc(-c4ccncc4)c3=O)[C@@H]1N2C(=O)C1CC1 | / | / | / | 10 | / | /
Oc1cc(Cl)c(Cl)c(Cl)c1 | 55* | 1 | -1 | 11 | 2 | 49
O=C(Cc1ccncc1)N1CCCCN2[C@H](CO)[C@@H](c3ccc(C#Cc4ccccc4F)cc3)[C@@H]2C1 | / | / | / | 11 | / | /
O=C1/C(=C/c2ccccc2)C[C@@]2(O)[C@H]3Cc4ccc(O)c5c4[C@@]2(CCN3CC2CC2)C1O5 (stereo partly specified) | 64* | 109* | -108 | / | 20 | 91*
CC(=O)OC1CC2(O)C3CCC4CC(O)CCC4(C)C3CCC2(C)C1C1=CC(=O)OC1 (stereo unspecified) | 46 | 71* | / | 90* | 72* | 85*
CN1[C@@H]2c3cccc(=O)n3C[C@H]1[C@H](CO)[C@H]2C(=O)NCC1CC1 | / | / | / | -3 | / | /
CC=Cc1ccc2n(c1=O)C[C@H]1[C@H](CO)[C@@H](C(=O)OC)[C@@H]2N1S(=O)(=O)c1cccc(C)c1 (mixture of isomers) | / | / | / | 12 | / | /
Cc1ccc2c(c1)NP(=S)(Oc1ccccc1)N2 (stereo unspecified) | 3 | -7 | 8 | -10 | -11 | -15
CC1OC(OC2C=C3CCC4C(CCC5(C)C(c6ccc(=O)oc6)CCC45O)C3(C)CC2)C(O)C(OC2OC(CO)C(O)C(O)C2O)C1O (stereo unspecified) | 40 | 72* | / | 85* | 89* | 86*
